AC50 and outcome data for 15 compounds are collected here from PubChem BioAssay (EPA / NIEHS).

In general, AC50 refers to the concentration at which the activity in the assay is half-maximal.

Values joined by “and” are separate entries in the source; they are usually repeats but may differ in a detail not shown here. Equal values may be shown once. Where a structure was tested more than once in an assay, its records may differ in their call. Active and inactive are the calls of the source. Rule for the calls: active = hit-call score of the fitted dose curve at least 0.9, where 1 is the maximum; inactive = score below 0.9.

Holding throughout (conditions): primary human HUVEC with PBMC; actives raise or lower the signal
Read-out in experiment [1]: Monocyte Chemoattractant Protein-1 (MCP1), CCL2 (gene 6347)
Briefly: BSK_LPS_MCP1: BioMAP Diversity Plus: LPS Assay for Monocyte Chemoattractant Protein-1 (MCP1) Biomarker Activity (AID 2283081).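 For AC50: secreted MCP-1 protein quantified by ELISA in culture supernatant.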 The gist of the method: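 ELISA read-out of MCP-1 after 24 h chemical dosing of a human umbilical vein endothelial cell/peripheral blood mononuclear cell co-culture stimulated with LPS. Gain or loss of signal fitted relative to DMSO controls.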

Experiment [2] can be described thus: BSK_LPS_PGE2: BioMAP Diversity Plus: LPS Assay for Prostaglandin E2 (PGE2) Biomarker Activity (AID 2283082).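 For AC50: secreted prostaglandin E2 measured by ELISA in LPS-stimulated co-culture.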 The method in brief: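 ELISA read-out of PGE2 from human umbilical vein endothelial cells co-cultured with peripheral blood mononuclear cells under LPS, 24 h post-dose. Gain or loss of signal scored relative to DMSO baseline.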
Read-out in experiment [3]: Macrophage colony-stimulating factor (MCSF), CSF1 (gene 1435)
Briefly: BSK_LPS_MCSF: BioMAP Diversity Plus: LPS Assay for Macrophage colony-stimulating factor (MCSF) Biomarker Activity (AID 2283083). The method in brief: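 HUVEC + PBMC co-culture (human primary), 24 h post-dose; M-CSF by ELISA; gain/loss of signal fitted bidirectionally vs DMSO baseline.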

Read-out in experiment [4]: Tissue Factor, F3 (gene 2152)
Briefly: BSK_LPS_TissueFactor: BioMAP Diversity Plus: LPS Assay for Tissue Factor Biomarker Activity (AID 2283084). The gist of the method: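 HUVEC/PBMC co-culture, LPS-activated; CD142 ELISA read 24 h post-dose; bidirectional curve fit vs DMSO negative control.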

Read-out in experiment [5]: Tumor necrosis factor (Homo sapiens) (UniProt P01375)
Briefly: BSK_LPS_TNFa: BioMAP Diversity Plus: LPS Assay for Tumour Necrosis Factor alpha (TNFa) Biomarker Activity (AID 2283085).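 For AC50: TNFa protein level quantified by ELISA in the co-culture.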 The gist of the method: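 HUVEC/PBMC co-culture, LPS-stimulated; 24 h post-dose; TNFa by ELISA; gain or loss of signal fitted bidirectionally vs DMSO baseline.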

Read-out in the next experiment: CD38, CD38 (gene 952)
Briefly: BSK_SAg_CD38: BioMAP Diversity Plus: SAg Assay for CD38 Biomarker Activity (AID 2283087). The method in brief: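 Measures CD38 on a human endothelial/PBMC co-culture driven by SEB and TSST-1, 24 h after compound exposure, using ELISA with fluorescence detection; DMSO defines baseline for bidirectional curve fitting.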

Read-out in the next experiment: CD40, CD40 (gene 958)
In words: BSK_SAg_CD40: BioMAP Diversity Plus: SAg Assay for CD40 Biomarker Activity (AID 2283088). The gist of the method: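 HUVEC/PBMC co-culture, 24 h post-dose; CD40 by ELISA, fluorescence intensity; bidirectional fit vs DMSO negative control.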

Read-out in a further experiment: CD69, CD69 (gene 969)
In words: BSK_SAg_CD69: BioMAP Diversity Plus: SAg Assay for CD69 Biomarker Activity (AID 2283089).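 For AC50: cell surface CD69 protein quantified by ELISA with fluorescence detection.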 The gist of the method:
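Endothelial/PBMC co-culture; chemical added; 24 h incubation; CD69 ELISA with fluorescence detection; bidirectional fit vs DMSO.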

Read-out in experiment [6]: Monocyte Chemoattractant Protein-1 (MCP1), CCL2 (gene 6347)
Briefly: BSK_SAg_MCP1: BioMAP Diversity Plus: SAg Assay for Monocyte Chemoattractant Protein-1 (MCP1) Biomarker Activity (AID 2283090). The method in brief:
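Values derive from bidirectional fitting of ELISA-measured MCP1 against DMSO controls. Readings were taken 24 h after dosing human vascular endothelial cells co-cultured with peripheral blood mononuclear cells under superantigen stimulation.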

Read-out in experiment [7]: Vascular cell adhesion molecule 1 (VCAM1), VCAM1 (gene 7412)
In words: BSK_LPS_VCAM1: BioMAP Diversity Plus: LPS Assay for Vascular cell adhesion molecule 1 (VCAM1) Biomarker Activity (AID 2283086). The gist of the method:
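ELISA read-out of VCAM-1 at 24 h post-dosing in an LPS-driven HUVEC/PBMC primary human co-culture; gain or loss of signal fitted bidirectionally against DMSO baseline. Cytotoxicity tracked in parallel cultures by SRB total-protein staining.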

Sequence of Tumor necrosis factor (Homo sapiens) (P01375 whole entry, looked up): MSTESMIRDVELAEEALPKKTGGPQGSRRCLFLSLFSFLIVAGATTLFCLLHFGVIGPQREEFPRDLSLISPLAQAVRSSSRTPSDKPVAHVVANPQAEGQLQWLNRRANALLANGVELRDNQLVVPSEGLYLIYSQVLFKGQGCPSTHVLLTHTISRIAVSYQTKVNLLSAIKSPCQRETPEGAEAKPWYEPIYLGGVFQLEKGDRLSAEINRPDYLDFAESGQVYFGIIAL

With `CCCCCCCCCCCC`, the concentration at half-maximal activity (AC50) in experiment [1] was 36.3 µM (active); in [2], 12.9 µM (active) and 14 µM (active); in experiment [4] it was 16.7 µM (active); in experiment [5], 28.7 µM (active) and 20.7 µM (active). For the same compound, the outcome in experiment [1] was “inactive”; in [3] it was “inactive”; in [4], “inactive”; with CD38, CD38 (gene 952), “inactive”; in the experiment with CD40, CD40 (gene 958) it was “inactive”; with CD69, CD69 (gene 969) it was “inactive”. Also, in experiment [6], the result was inactive.

Turning to `CC[N+](CC)(CC)Cc1ccccc1`, the outcome in experiment [1], in experiment [2], in experiment [3], in experiment [4], in [5] and in experiment [7] was inactive. Besides, the outcome with CD38, CD38 (gene 952) is “inactive”; with CD40, CD40 (gene 958), “inactive”; in the experiment with CD69, CD69 (gene 969), “inactive”; in experiment [6], “inactive”.

For the compound `CCCCC=O`, the outcome was “inactive” in experiment [1]; “inactive” in experiment [2]; “inactive” in experiment [3]; “inactive” in experiment [4]; “inactive” in [5]; “inactive” with CD38, CD38 (gene 952). Also, the outcome with CD40, CD40 (gene 958) is “inactive”; in the experiment with CD69, CD69 (gene 969), “inactive”; in experiment [6] it was “inactive”.

For the compound `Clc1ccc(Nc2nnc(Cc3ccncc3)c3ccccc23)cc1`, the outcome in [1] was “inactive”; in [2], “inactive”; in [3], “inactive”; in experiment [4], “inactive”; in experiment [5] it was “inactive”; in the experiment with CD38, CD38 (gene 952) it was “inactive”. Also, the outcome in the experiment with CD40, CD40 (gene 958) was “inactive”; with CD69, CD69 (gene 969), “inactive”; in experiment [6], “inactive”.

With `CCCCCCCCCCCCOS(=O)(=O)O`, the outcome in [1] is “inactive”; in experiment [2] it was “inactive”; in [3] it was “inactive”; in [4], “inactive”; in [5] it was “inactive”; in the experiment with CD38, CD38 (gene 952), “inactive”. Moreover, the outcome in the experiment with CD40, CD40 (gene 958) was “inactive”; in the experiment with CD69, CD69 (gene 969), “inactive”; in [6] it was “inactive”.

As to `CCC(C)c1ccccc1O` (stereo not drawn), the outcome is “inactive” in [1]; “inactive” in experiment [3]; “inactive” in experiment [4]; “inactive” in experiment [5]; “inactive” with CD38, CD38 (gene 952); “inactive” with CD40, CD40 (gene 958). In addition, the outcome with CD69, CD69 (gene 969) is “inactive”; in experiment [6] it was “inactive”. The AC50 in [2] was 3.28 µM (active).

For `OCC(CO)(CBr)CBr`, the outcome in experiment [1] is “inactive”; in experiment [2], “inactive”; in [3], “inactive”; in experiment [4], “inactive”; in experiment [5] it was “inactive”; in the experiment with CD38, CD38 (gene 952), “inactive”. Further, the outcome with CD40, CD40 (gene 958) is “inactive”; in the experiment with CD69, CD69 (gene 969), “inactive”; in experiment [6], “inactive”.

Regarding `COc1cc(OC)nc(NC(=O)NS(=O)(=O)Nc2ccccc2C(=O)N(C)C)n1`, the outcome in [1] is “inactive”; in experiment [2] it was “inactive”; in [3] it was “inactive”; in experiment [4], “inactive”; in [5] it was “inactive”; with CD38, CD38 (gene 952) it was “inactive”. Moreover, the outcome in the experiment with CD40, CD40 (gene 958) was “inactive”; with CD69, CD69 (gene 969) it was “inactive”; in experiment [6] it was “inactive”.

On to `CCCCCCCCCCCCCCC`, for which the outcome in experiment [1] is “inactive”; in [2], “inactive”; in experiment [3], “inactive”; in experiment [4] it was “inactive”; in experiment [5], “inactive”; in the experiment with CD38, CD38 (gene 952), “inactive”. For the same compound, the outcome in the experiment with CD40, CD40 (gene 958) is “inactive”; with CD69, CD69 (gene 969) it was “inactive”; in experiment [6] it was “inactive”.

On to `O=C(c1ccccc1)c1ccccc1`, for which the outcome in experiment [1] is “inactive”; in [3] it was “inactive”; in [4] it was “inactive”; in experiment [5], “inactive”; in the experiment with CD38, CD38 (gene 952), “inactive”; with CD40, CD40 (gene 958), “inactive”. The outcome in the experiment with CD69, CD69 (gene 969) is “inactive”; in experiment [6], “inactive”. The half-maximal activity concentration (AC50) in [2] was 0.569 µM (active).

Turning to `COCN(COC)c1nc(N(COC)COC)nc(N(COC)COC)n1`, the outcome in experiment [1] was “inactive”; in experiment [2], “inactive”; in experiment [3], “inactive”; in experiment [4], “inactive”; in [5] it was “inactive”; in the experiment with CD38, CD38 (gene 952), “inactive”. Also, the outcome with CD40, CD40 (gene 958) was “inactive”; with CD69, CD69 (gene 969), “inactive”; in experiment [6], “inactive”.

For `C=COC(=O)C(C)(C)CCCCCC`, the concentration at half-maximal activity (AC50) in experiment [1] is 31 µM (active); in experiment [3], 32.4 µM (active); in experiment [4], 32.5 µM (active); in experiment [5], 371 nM (active); with CD40, CD40 (gene 958), 4.12 µM (active); with CD69, CD69 (gene 969) it was 20 µM (active). In experiment [6], the AC50 was 31.1 µM (active). In addition, the outcome in experiment [2] was “inactive”; with CD38, CD38 (gene 952), “inactive”.

Regarding `CCCCc1oc2ccccc2c1C(=O)c1cc(I)c(OCCN(CC)CC)c(I)c1`, the half-maximal activity concentration (AC50) in experiment [1] is 26.1 µM (active); in experiment [3], 10.8 µM (active); in experiment [4], 25.2 µM (active); in experiment [5] it was 23500 nM (active); with CD38, CD38 (gene 952) it was 12.4 µM (active); with CD40, CD40 (gene 958) it was 10.5 µM (active). In addition, the AC50 in the experiment with CD69, CD69 (gene 969) was 11.4 µM (active); in experiment [6] it was 20.5 µM (active). In addition, the outcome in experiment [2] was inactive.

Turning to `O=C(CCCN1CCC(O)(c2ccc(Cl)cc2)CC1)c1ccc(F)cc1`, the figures for the half-maximal activity concentration (AC50) in [1] and in experiment [4] were 29 µM (active) and 20 µM (active), respectively. Also, the outcome in experiment [2] is “inactive”; in experiment [3] it was “inactive”; in experiment [5], “inactive”; in the experiment with CD38, CD38 (gene 952), “inactive”; in the experiment with CD40, CD40 (gene 958), “inactive”; in the experiment with CD69, CD69 (gene 969) it was “inactive”. In addition, the result in experiment [6] was inactive.

`CCOC(=O)CN[C@@H](C(=O)N1CC[C@H]1C(=O)NCc1ccc(/C(N)=N/O)cc1)C1CCCCC1`: the outcome in [1] was “inactive”; in experiment [2], “inactive”; in experiment [3], “inactive”; in experiment [4], “inactive”; in [5], “inactive”; in the experiment with CD38, CD38 (gene 952) it was “inactive”. Also, the outcome was “inactive” with CD40, CD40 (gene 958); “inactive” with CD69, CD69 (gene 969); “inactive” in [6].
